Screens as filed in PubChem BioAssay.
Rows were chosen to be rich in hits. Some 3.9% of all compounds tested hit in one or more screens of this group.
BoNT F protease: BoNT/F light chain protease inhibitors, primary screen, biochemical, flow cytometry, MLPCN library; actives 0.22% (n = 360,000); inhibition, % at 10 µM; Botulinum neurotoxin type F light chain protease (Clostridium botulinum); Multiplex microsphere protease cleavage assay; in the data active means inhibition above about 35%, passing the limit was not always enough; inconclusive means no clear call, values can overlap the other calls; further: plate controls were buffer without enzyme for full effect and enzyme alone for no effect
Anthrax LF prot: Bacillus anthracis LF protease inhibitors, primary screen, biochemical, multiplex microsphere, MLPCN library; Lethal factor (Bacillus anthracis), P15917; AID 588501, 2011; actives 0.12% (n = 360,000); multiplex microsphere protease cleavage assay; inhibition, % at 10 µM; further: plate controls were buffer without enzyme for full effect and enzyme alone for no effect
BoNT-A LC inh2: BoNT/A light chain protease inhibitors, primary screen, biochemical, flow cytometry, MLPCN library | actives 0.17% (n = 360,000) | inhibition, % at 10 µM | Botulinum neurotoxin type A light chain protease (Clostridium botulinum A str. ATCC 3502) | AID 588499, 2011 | multiplex microsphere protease substrate cleavage; further: plate controls were buffer without enzyme for full effect and enzyme alone for no effect
DUSP3 inh: VHR1 phosphatase inhibitors, primary screen, biochemical, absorbance, uHTS | recombinant VHR phosphatase, pNPP absorbance | inhibition, % at 13.3 µM | actives 0.52% (n = 290,000); in the data active means inhibition above about 50%
Target sequence (P51452 whole entry, looked up): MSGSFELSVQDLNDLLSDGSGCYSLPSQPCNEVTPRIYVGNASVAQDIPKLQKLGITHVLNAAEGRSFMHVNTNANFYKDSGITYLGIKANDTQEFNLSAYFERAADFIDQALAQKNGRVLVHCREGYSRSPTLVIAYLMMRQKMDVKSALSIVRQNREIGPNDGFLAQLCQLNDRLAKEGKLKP
Autofluor counter: counter-screen for toxin protease inhibitors: compound fluorescence; compound autofluorescence counterscreen, microsphere flow cytometry; stronger effect = higher value; fluorescence intensity (no concentration beside the values); actives 3.1% (n = 360,000); AID 624483; in the data active means fluorescence intensity above about 16000; inconclusive means no clear call, values can overlap the other calls
SARS 3CLpro inh-1: SARS-CoV 3CLpro protease inhibitors, primary screen, biochemical, quenched FRET | Replicase polyprotein 1ab (Severe acute respiratory syndrome coronavirus), P0C6X7 | actives 0.14% (n = 290,000) | AID 1706, 2009 | inhibition, % at 6 µM | recombinant SARS-CoV 3CLpro, quenched FRET peptide cleavage; in the data active means inhibition above about 12%
SARS 3CLpro inh-2: confirmation of SARS coronavirus 3C-like protease inhibitors, retest, confirmation, biochemical | AID 1879, 2009 | inhibition, % at 6 µM | actives 36% (n = 380) | QFRET protease activity assay, 3CLpro | shares compounds with SARS 3CLpro inh-1; in the data active means inhibition above about 13%
An asterisk follows results filed as active; ? = inconclusive; nt = no result shown. Unless noted, no stated cut-off is given here; in the data, active means inhibition above about 30%; inconclusive means no clear call, values can overlap the other calls; inactive means below that.

SMILES | BoNT F protease | Anthrax LF prot | BoNT-A LC inh2 | DUSP3 inh | Autofluor counter | SARS 3CLpro inh-1 | SARS 3CLpro inh-2
CC(C)(C)OC(=O)C[C@H]1C/C=C\C[C@@H](CC(=O)N(CCO)Cc2ccccc2)C(=O)N[C@H](Cc2c[nH]c3ccccc23)COC1=O | -5 | 2 | 0 | nt | 4213 | nt | nt
CCC1CCC(N2CCN(c3ccc([N+](=O)[O-])cc3)CC2)CC1 (configuration not stated) | ? | -11 | 3 | -7 | 2937 | 13* | 0
O=C(Cn1nnc2ccccc21)c1ccc(Cl)cc1 | -9 | -5 | -4 | 10 | ? | 35* | 35*
Cc1nc(N2CCC(C)CC2)c2c(C)c(C(=O)Nc3ccc4c(c3)OCCO4)sc2n1 | nt | nt | nt | 5 | nt | 14* | 3
CCOC(=O)c1ccc(N2C(=O)CC(N3CCN(Cc4ccccc4)CC3)C2=O)cc1 (configuration not stated) | -2 | -6 | 0 | 19 | 2513 | -1 | nt
N#CC1(NC(=O)CSc2nnc(-c3ccccc3F)o2)CCCCC1 | -7 | -2 | -2 | nt | 5875 | nt | nt
Cc1nnc(NC(=O)c2ccc(S(=O)(=O)N3CCCCC3)cc2)s1 | -8 | -5 | -1 | nt | 4002 | nt | nt
Cc1ccc(Nc2nc(N)c([N+](=O)[O-])c(N3CCOCC3)n2)cc1C | -16 | -6 | 0 | 6 | 6851 | 13* | -4
COc1ccc(S(=O)(=O)N2CCOC2CNC(=O)C(=O)NCCN(C)C)cc1 (configuration not stated) | -9 | -1 | -1 | -3 | 5585 | 13* | -3
CS(=O)(=O)c1ccccc1C(=O)Nc1cccc(-c2nc3ccccc3o2)c1 | 4 | -2 | -2 | 4 | 6108 | -1 | nt
Cc1ccc(/C=N/n2c(-c3ccccc3)n[nH]c2=S)cc1 | 23 | -6 | 1 | 0 | 3033 | 1 | nt
S=C(Nc1ccc2nc(-c3ccccn3)c(-c3ccccn3)nc2c1)N1CCCCCC1 | 5 | 10 | 20 | 32 | 2061 | 3 | nt
COc1ccc(CN2CCN(c3ncccn3)CC2)c(OC)c1 | -3 | 0 | -1 | 10 | 22491* | 1 | nt
CC(C)NC(=O)c1nc2ccccc2s1 | 4 | -7 | 5 | -1 | 19111* | 1 | nt
CC(C)c1ccc(OCC(=O)Nc2ccccc2C(=O)N2CCOCC2)cc1 | 4 | 0 | 1 | 4 | 5900 | 5 | nt
Cc1ccc(S(=O)(=O)Nc2cc(-c3ccccc3)nn2C)cc1Cl | -13 | 0 | -2 | 16 | 6897 | 14* | 9
O=C(NCc1ccco1)C(c1ccco1)N(CCc1ccccc1)C(=O)Cn1nnc2ccccc21 (configuration not stated) | 4 | 0 | 0 | -4 | 2820 | 26* | 28*
COC(=O)c1ccccc1NC(=O)c1ccc2c(c1)OCCCO2 | -10 | -2 | -1 | 10 | 6355 | 12* | -2
Cc1snc(S(=O)(=O)/C(C#N)=N/Nc2cccc(C(F)(F)F)c2)c1C#N | 1 | 3 | 0 | 31 | 2672 | 15* | 2
COc1ccccc1NS(=O)(=O)c1ccc(NC(=O)c2ccccn2)cc1 | -2 | 3 | 1 | nt | ? | nt | nt
Cc1ccc(S(=O)(=O)/C(=C/Cl)NC(=O)c2ccccc2)cc1 | -4 | -2 | 0 | 0 | 2456 | 16* | 23*
CCn1nc(-c2ccccc2)nc2c(=O)n(C)c(=O)nc1-2 | 6 | -5 | 1 | 31 | 2510 | 17* | 37*
Cn1c(N2CCNCC2)nc2ccccc21 | 0 | 1 | 0 | 31 | 19898* | -4 | nt
CC(C)(C)c1nnc2cccc(Cl)n12 | -3 | -4 | -2 | 14 | 5145 | 8 | nt
COc1ccc(CNC(=O)c2sc3nc4c(c(C(F)(F)F)c3c2N)CCC4)cc1 | nt | nt | nt | -1 | nt | -1 | nt
SMILES | BoNT F protease | Anthrax LF prot | BoNT-A LC inh2 | DUSP3 inh | Autofluor counter | SARS 3CLpro inh-1 | SARS 3CLpro inh-2
CCOC(=O)c1nn(-c2ccc(Cl)cc2)c2nc(-c3ccc(C)cc3)c(C#N)c(=O)n12 | 2 | 3 | 0 | 8 | 2938 | 0 | nt
CCC(C)(C)NC(=O)C(c1cccn1C)N(C(=O)Cn1nnc2ccccc21)c1ccc(NC(C)=O)cc1 (configuration not stated) | -1 | 2 | 1 | 10 | 4549 | 46* | 50*
CN1C=CC=C/C1=C1\SC(=S)N(CC(=O)O)C1=O | -4 | -4 | 0 | 37 | 4248 | 2 | nt
c1ccc(OCc2nn3c(-c4ccccn4)nnc3s2)cc1 | -1 | -11 | 0 | 17 | 9463 | 2 | nt
Cc1ccc(C(=O)c2c3ccc(C(F)(F)F)cc3[n+]([O-])n2CCC(N)=O)cc1 | -9 | -4 | 0 | 2 | 3990 | 27* | 21*
CCOc1ccc(N(CC(=O)NCCSCc2ccco2)S(=O)(=O)c2ccc(C)cc2)cc1 | -7 | 0 | -1 | -14 | 5385 | 12* | -1
CCCCN(C(=O)c1cccc(-n2cnnn2)c1)c1c(N)n(CCCC)c(=O)[nH]c1=O | -3 | -1 | 0 | nt | 3998 | nt | nt
CCCCn1c(SCC(=O)Nc2cc(C)on2)nc2c1c(=O)n(C)c(=O)n2C | -3 | -1 | 0 | 36 | 9657 | 3 | nt
CCCCOc1ccc(C(=O)Oc2cccnc2)cc1 | -17 | -6 | 1 | 16 | 3878 | 19* | 14*
Cc1cc(NC(=O)COn2nnc3ccc(S(C)(=O)=O)cc32)ccc1Br | -9 | 1 | 0 | 9 | 3399 | 24* | 31*
Cc1ccc(C(C)C)cc1-n1nnc(-c2cccc(Cc3ccc4ccccc4c3)c2)c1C(C)O (configuration not stated) | 2 | -13 | -1 | nt | 4053 | nt | nt
CC1(/[N+]([O-])=C/c2ccccc2F)CCCCC1=O (configuration not stated) | -5 | -2 | 0 | 24 | 2277 | -1 | nt
